These results are taken from ChEMBL document CHEMBL1157539, “Thousands of chemical starting points for antimalarial lead identification” (Nature, 2010).

Molecules are shown by their SMILES.

Format in all cases: functional
The subject of experiment [1] is Plasmodium falciparum. Nature of the experiment: GSK_TCMDC: Inhibition of Plasmodium falciparum 3D7 in whole red blood cells, using parasite LDH activity as an index of growth. Test compounds present at 2uM.
Experiment [2] has as its system Plasmodium falciparum. Put plainly: GSK_TCMDC: Inhibition of Plasmodium falciparum Dd2 in whole red blood cells, using parasite LDH activity as an index of growth. Test compounds present at 2uM.
For the next experiment, the system named is HepG2. Nature of the experiment: GSK_TCMDC: Percent inhibition of human HepG2 cell line. Test compounds present at 10uM.

A word on the Inhibition: it is the relative decrease from the control value, in per cent.

Regarding `Oc1ccc(-c2nc(-c3ccc4oc5ccc(-c6[nH]c(-c7ccc(O)cc7)nc6-c6ccccc6)cc5c4c3)c(-c3ccccc3)[nH]2)cc1`, the figures for the Inhibition with Plasmodium falciparum [1], with Plasmodium falciparum [2] and in the experiment with HepG2 were 84%, 71% and 0%, respectively.
The corresponding values for `COc1cccc(-c2cc(C(=O)Nc3ccc4[nH]c(-c5ccccc5)nc4c3)[nH]n2)c1.O=C(O)C(F)(F)F` are 100%, 65% and 68%.
Turning to `COc1cc(OC)c(OC)cc1C=NN=c1cc(C)[nH]c2ccccc12`, the Inhibition in the experiment with Plasmodium falciparum [1] is on record as 100%; with Plasmodium falciparum [2] it was 95%; with HepG2 it was 5%.
In the same order, the values of `CCn1c(-c2cc(C)on2)nc2cnc(Oc3ccc(C(=O)N4CC(=O)N(C)C4C(C)(C)C)cc3)cc21` (stereo not given) are 81%, 57% and 44%.
The corresponding values for `CCOC(=O)[C@H](Cc1cccc2ccccc12)NC(=O)[C@H](CCC(=O)OC(C)(C)C)NC(=O)c1ccc(N(C)Cc2cnc3nc(N)nc(N)c3n2)cc1` are 93%, 96% and 66%.
The corresponding values for `O=C(Nc1cccc(CN2CCCN(CC3CC3)CC2)c1)c1ccc(Cl)c(Cl)c1.O=C(O)C(F)(F)F` are 92%, 5% and 13%.
Take `Cc1ccc(O)c(C(=O)c2cc(C(=O)Nc3ccccc3C)c(=O)n(-c3ccccc3C)c2)c1`: the Inhibition in the experiment on Plasmodium falciparum [1] came out at 98%; in the experiment with Plasmodium falciparum [2], 81%; in the experiment with HepG2 it was 0%.
In the same order, the values of `CCNc1cc(C)nc(Nc2ccc(C)cc2)n1` are 100%, 85% and 12%.
Consider `Oc1ccc(Nc2ccnc3cc(Cl)ccc23)cc1`, for which the Inhibition amounted to 100% in the experiment with Plasmodium falciparum [1], 97% with Plasmodium falciparum [2] and 0% with HepG2.
In the same order, the values of `Fc1ccc(C=NNc2nc3ccccc3[nH]2)cc1` are 98%, 58% and 0%.
In the same order, the values of `CCCCCCOc1ccc(N2C(N)=NC(N)=NC2(C)C)cc1.Cl` are 98%, 0% and 5%.
With `CC(C)[C@H](NC(=O)NC1CCC(CCN2C3CCC2CC(OC(=O)C(CO)c2ccccc2)C3)CC1)C(O)(c1ccccc1)c1ccccc1` (stereo not given in full), the Inhibition with Plasmodium falciparum [1] turned out to be 90%; in the experiment on Plasmodium falciparum [2], 4%; in the experiment with HepG2 it was 17%.
The corresponding values for `CCOc1cccc(C(=O)Nc2cccc(CN3CCCN(Cc4ccc(O)cc4)CC3)c2)c1.O=C(O)C(F)(F)F` are 91%, 31% and 23%.
Consider `N#Cc1cccc(NC(=O)Nc2ccc(CC(=O)N3CCc4cc(Cl)c(N5CCN(C/C=C/c6ccccc6)CC5)cc43)cc2)c1`, for which the results for the Inhibition with Plasmodium falciparum [1], with Plasmodium falciparum [2] and in the experiment with HepG2 were 91%, 61% and 0%, respectively.
The corresponding values for `CC(C)(CNC(=O)[C@H]1CCCN1)c1nc(-c2ccc(Cl)c(O)c2)c(-c2ccncc2)[nH]1.Cl` are 86%, 95% and 0%.
As to `Nc1nc(N)c2cc(NS(=O)(=O)c3ccc(-c4ccccc4)cc3)ccc2n1`, the Inhibition in the experiment with Plasmodium falciparum [1] stood at 100%; in the experiment with Plasmodium falciparum [2], 54%; in the experiment with HepG2 it was 7%.
`CCCCc1ccc(-c2ccc(-c3c(C)[nH]c(C)c(Br)c3=O)cn2)cc1.Cl`: the Inhibition was 98% in the experiment with Plasmodium falciparum [1], 96% in the experiment on Plasmodium falciparum [2] and 0% with HepG2.
Take `CNC(=O)c1ccccc1Nc1nc(Nc2ccc(CCN3CCN(C)CC3)cc2)ncc1Cl.Cl`: the values for the Inhibition in the experiment on Plasmodium falciparum [1], with Plasmodium falciparum [2] and with HepG2 were 97%, 98% and 76%, respectively.
On to `O=C(O)C(F)(F)F.O=S(=O)(NCCN1CCCC1)c1ccc(-c2ccc(CNCc3ccc(F)cc3)cc2)cc1F`, for which the Inhibition with Plasmodium falciparum [1] is listed as 82%; in the experiment on Plasmodium falciparum [2], 21%; in the experiment with HepG2 it was 40%.
The corresponding values for `Nc1nccc2ccc(-c3ccsc3)cc12.O=C(O)C(F)(F)F` are 100%, 89% and 38%.
The corresponding values for `Cc1ccc(NC(=O)c2cccc(N3CCN(c4ccncc4)CC3)c2)cc1F.O=C(O)C(F)(F)F` are 100%, 72% and 43%.
The corresponding values for `Cc1nc2nc(N)nc(N)c2c(C)c1Cc1cccc(C#N)c1.Cl` are 97%, 1% and 64%.
For `O=C(NCc1ccccc1)Nc1ccc(-c2ccc(-c3nc4cc(C(F)(F)F)ccc4[nH]3)cc2)cc1`, the Inhibition in the experiment on Plasmodium falciparum [1] is 99%; in the experiment with Plasmodium falciparum [2], 23%; with HepG2, 40%.
For `CCC(C)(C)c1ccc(S(=O)(=O)Nc2ccc(Cl)c(OCCN3CCCCC3)c2)cc1`, the Inhibition with Plasmodium falciparum [1] stood at 88%; in the experiment on Plasmodium falciparum [2], 93%; in the experiment with HepG2 it was 100%.
In the same order, the values of `Cc1cccc(C(=O)Nc2ccnc(N3CCC(N(C)Cc4ccc(C#N)cc4)CC3)c2)c1.O=C(O)C(F)(F)F` are 94%, 6% and 12%.
The corresponding values for `Cc1cc2nc(-c3ccc(C(=O)NC4CCN(Cc5ccccc5)CC4)cc3)[nH]c2cc1C` are 93%, 99% and 0%.
On to `O=C(Nc1ccc(-c2nc3ccccc3[nH]2)cc1)c1cccc(S(=O)(=O)N2CCOCC2)c1`, for which the Inhibition in the experiment on Plasmodium falciparum [1] came to 89%; in the experiment with Plasmodium falciparum [2], 43%; with HepG2 it was 6%.
In the same order, the values of `COc1ccc(-c2cc(C(=O)Nc3ccc4[nH]c(-c5ccccc5)nc4c3)[nH]n2)cc1.O=C(O)C(F)(F)F` are 90%, 78% and 77%.
For `Nc1cc(-c2ccc(Br)cc2O)nc2ccccc12`, the Inhibition in the experiment with Plasmodium falciparum [1] was 100%; with Plasmodium falciparum [2], 50%; in the experiment with HepG2, 23%.
In the same order, the values of `O=C(Nc1ccc(OC2CCN(Cc3ccc(F)cc3)C2)c(Cl)c1)c1ccccc1.O=C(O)C(F)(F)F` (stereo not given) are 91%, 86% and 11%.
